Assay results as given in PubChem BioAssay (NCI).
About 83,000 compounds went through this panel and 20% of them were active in at least one assay; those are over-represented in the sample as a whole.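 Assay: single dose, 48 h. Readout: percent growth (0 = no net growth; negative = cell death). Active: <10.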 Calls of active or inactive are those of the source.

Tests used:
Assay in all cases: NCI-60 one-dose screen, 48 h (100 = growth as untreated, 0 = no growth, -100 = all killed)
Settings in all cases: 10 µM unless noted
NCI-H23 lung = test system: NCI-H23 lung
NCI-H226 lung = test system: NCI-H226 lung
NCI-H322M lung = test system: NCI-H322M lung
HOP-62 NSCLC = test system: HOP-62 NSCLC
NCI-H460 lung = test system: NCI-H460 lung
HOP-92 NSCLC = test system: HOP-92 NSCLC
NCI-H522 lung = test system: NCI-H522 lung
A549/ATCC NSCLC = test system: A549/ATCC NSCLC
786-0 renal = test system: 786-0 renal
COLO 205 colon = test system: COLO 205 colon

Measured: growth

CN(Cc1cc(Br)cc(Br)c1O)Cc1cc(Br)cc(Br)c1O
inactive: NCI-H23 lung 36.9% | NCI-H226 lung 52% | NCI-H322M lung 26.4% | HOP-62 NSCLC 30.9% | NCI-H460 lung 19.1% | HOP-92 NSCLC 32.3% | A549/ATCC NSCLC 36.8% | 786-0 renal 39.9% | COLO 205 colon 84%
active: NCI-H522 lung 3.36%

CCOC(=O)c1[nH]c2c(c1C)-c1[nH]c(=O)c(S(=O)(=O)c3ccccc3)cc1SC2
active: HOP-92 NSCLC -27.4% [100 µM] | NCI-H522 lung -0.182% [100 µM] | COLO 205 colon -25.8% [100 µM]
inactive: NCI-H23 lung 35.4% [100 µM] | NCI-H226 lung 37.9% [100 µM] | NCI-H322M lung 42.4% [100 µM] | HOP-62 NSCLC 34.3% [100 µM] | NCI-H460 lung 38.2% [100 µM] | A549/ATCC NSCLC 43.7% [100 µM] | 786-0 renal 21.1% [100 µM]

CNC(C)[C@H]1CCC2C3CC=C4C(=O)[C@@H](NC(=O)C=C(C)C)CC[C@]4(C)C3CC[C@@]21C (stereo not given in full)
inactive: NCI-H23 lung 30.1% | NCI-H226 lung 46.5% | NCI-H322M lung 13.9% | NCI-H522 lung 58.5% | A549/ATCC NSCLC 30.3%
active: HOP-62 NSCLC -4.38% | NCI-H460 lung -24.6% | HOP-92 NSCLC 9.2% | 786-0 renal 3.96% | COLO 205 colon -82.4%

CC(C)CCN(CCC(C)C)CC(O)c1cc2c(c3ccccc13)CCCC2 (stereo not given)
inactive: NCI-H23 lung 56.6% | NCI-H226 lung 70.2% | NCI-H322M lung 81.4% | HOP-62 NSCLC 85.6% | NCI-H460 lung 75.3% | HOP-92 NSCLC 40.2% | NCI-H522 lung 56.7% | A549/ATCC NSCLC 73.3% | 786-0 renal 88.8% | COLO 205 colon 60.5%

CNC(=O)c1ccccc1Nc1nc(Nc2cc(OC)c(OC)c(OC)c2)ncc1Br
inactive: NCI-H226 lung 10.1% | HOP-92 NSCLC 53.6%
active: NCI-H23 lung -45.2% | NCI-H322M lung -23.2% | HOP-62 NSCLC -32.8% | NCI-H460 lung -36.9% | NCI-H522 lung -49.8% | A549/ATCC NSCLC -10.4% | 786-0 renal -18.1% | COLO 205 colon -71.3%

COc1cc(/C=C2\CN(S(=O)(=O)c3ccccc3)C/C(=C\c3cc(CN4CCCCC4)c(O)c(OC)c3)C2=O)cc(CN2CCCCC2)c1O
active: NCI-H23 lung -74.7% | NCI-H322M lung -30.1% | NCI-H460 lung -62.6% | HOP-92 NSCLC -65.2% | NCI-H522 lung -46.8% | 786-0 renal -68.8% | COLO 205 colon -4.52%
inactive: NCI-H226 lung 43.4% | HOP-62 NSCLC 104% | A549/ATCC NSCLC 12.1%
